Numbering of substitutions follows the chain as printed.
Tests used:
Experiment in all cases: protein-binding microarray (PBM); PBM: ~300 nM protein, 6 mM HEPES pH 7.8, 80 mM KCl, 0.5 mM EDTA, 0.5 mM EGTA, 6% glycerol, 35 ng/ul poly-dIdC, 1% milk, 1 h, room temperature; Ap Aiptasia and Nv Nematostella (sea anemones) / Co Capsaspora / Aq Amphimedon (sponge) / Dm Drosophila / Hu human; RHD is the Rel homology domain; high values mean tight binding
Settings in all cases: dsDNA, one strand shown
[1] = target: T1, GST-Ap-NF-kB RHD (Exaiptasia pallida (Aiptasia), UniProt A0A913YAJ5 2-422)
T1 sequence: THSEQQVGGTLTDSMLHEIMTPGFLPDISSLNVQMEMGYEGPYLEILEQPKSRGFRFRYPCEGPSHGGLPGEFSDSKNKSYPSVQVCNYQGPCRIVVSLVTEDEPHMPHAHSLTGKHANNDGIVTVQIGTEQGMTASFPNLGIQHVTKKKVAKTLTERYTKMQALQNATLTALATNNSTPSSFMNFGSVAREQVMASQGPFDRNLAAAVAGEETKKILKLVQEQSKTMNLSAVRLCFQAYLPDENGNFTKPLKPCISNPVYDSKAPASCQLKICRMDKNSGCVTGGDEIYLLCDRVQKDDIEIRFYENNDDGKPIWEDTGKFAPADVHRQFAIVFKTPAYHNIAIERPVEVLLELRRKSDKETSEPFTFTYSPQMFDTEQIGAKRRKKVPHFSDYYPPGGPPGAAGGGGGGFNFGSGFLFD

[2] = target: T2, GST-Nv-NF-kB (Cys allele) (Nematostella vectensis, UniProt E5G601 2-411)
T2 sequence: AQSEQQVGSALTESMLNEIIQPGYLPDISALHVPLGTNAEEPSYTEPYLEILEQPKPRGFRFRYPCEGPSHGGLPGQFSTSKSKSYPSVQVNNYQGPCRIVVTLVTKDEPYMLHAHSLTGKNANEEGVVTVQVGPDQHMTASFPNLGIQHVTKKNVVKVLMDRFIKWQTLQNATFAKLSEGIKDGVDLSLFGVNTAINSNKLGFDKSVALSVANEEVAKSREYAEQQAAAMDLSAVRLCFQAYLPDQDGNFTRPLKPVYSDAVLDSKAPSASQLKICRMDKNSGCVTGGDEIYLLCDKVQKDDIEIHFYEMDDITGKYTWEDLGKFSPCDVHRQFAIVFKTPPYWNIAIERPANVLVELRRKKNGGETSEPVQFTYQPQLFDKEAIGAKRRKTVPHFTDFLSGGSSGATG

[3] = target: T3, GST-Nv-NF-kB (Ser allele) (Nematostella vectensis, UniProt A7UNT2 2-411)
T3 sequence: T2 sequence with Q21R, C66S, S207N, E215Q, V217A, E225K, A268E, D399E

[4] = target: T4, GST-Dm-Relish (Drosophila melanogaster, UniProt Q94527 99-473)
T4 sequence: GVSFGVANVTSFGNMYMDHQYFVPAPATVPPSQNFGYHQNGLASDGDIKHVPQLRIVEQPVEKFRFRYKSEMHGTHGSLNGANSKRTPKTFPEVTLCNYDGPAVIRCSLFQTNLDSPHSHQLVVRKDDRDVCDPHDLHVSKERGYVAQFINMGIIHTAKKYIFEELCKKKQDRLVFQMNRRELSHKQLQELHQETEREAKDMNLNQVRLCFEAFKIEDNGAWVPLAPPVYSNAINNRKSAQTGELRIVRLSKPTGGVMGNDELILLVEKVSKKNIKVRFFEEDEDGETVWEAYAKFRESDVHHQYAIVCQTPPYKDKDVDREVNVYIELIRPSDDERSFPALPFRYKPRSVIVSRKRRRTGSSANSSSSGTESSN

[5] = target: T5, GST-Aq-NF-kB (Amphimedon queenslandica, UniProt A9Y5G7 2-389)
T5 sequence: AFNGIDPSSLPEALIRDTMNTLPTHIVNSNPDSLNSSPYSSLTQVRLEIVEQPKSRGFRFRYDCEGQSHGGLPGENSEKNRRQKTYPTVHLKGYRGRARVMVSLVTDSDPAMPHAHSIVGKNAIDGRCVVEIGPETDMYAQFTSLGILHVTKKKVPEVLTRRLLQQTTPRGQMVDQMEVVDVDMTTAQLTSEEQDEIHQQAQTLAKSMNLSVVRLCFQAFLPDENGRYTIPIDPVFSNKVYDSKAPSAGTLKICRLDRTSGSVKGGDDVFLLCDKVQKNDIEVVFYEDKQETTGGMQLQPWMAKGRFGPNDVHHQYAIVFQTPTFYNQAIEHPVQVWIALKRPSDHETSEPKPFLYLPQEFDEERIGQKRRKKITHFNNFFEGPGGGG

[6] = target: GST-Hu-p50 (Homo sapiens, UniProt P19838 7-356)
Chain of GST-Hu-p50 (P19838 7-356): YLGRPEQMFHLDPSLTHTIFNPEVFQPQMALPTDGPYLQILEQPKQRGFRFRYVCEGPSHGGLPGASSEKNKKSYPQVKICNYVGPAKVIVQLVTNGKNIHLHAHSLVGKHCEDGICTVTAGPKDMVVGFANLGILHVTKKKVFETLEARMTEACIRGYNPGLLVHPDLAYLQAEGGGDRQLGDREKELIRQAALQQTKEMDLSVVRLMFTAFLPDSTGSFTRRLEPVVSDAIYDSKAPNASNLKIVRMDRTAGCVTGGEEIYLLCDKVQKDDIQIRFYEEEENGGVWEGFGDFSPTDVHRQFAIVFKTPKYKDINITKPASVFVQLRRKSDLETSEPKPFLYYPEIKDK

[7] = target: T6, GST-Co-NF-kB (Capsaspora owczarzaki, UniProt F1ARL5 200-546)
T6 sequence: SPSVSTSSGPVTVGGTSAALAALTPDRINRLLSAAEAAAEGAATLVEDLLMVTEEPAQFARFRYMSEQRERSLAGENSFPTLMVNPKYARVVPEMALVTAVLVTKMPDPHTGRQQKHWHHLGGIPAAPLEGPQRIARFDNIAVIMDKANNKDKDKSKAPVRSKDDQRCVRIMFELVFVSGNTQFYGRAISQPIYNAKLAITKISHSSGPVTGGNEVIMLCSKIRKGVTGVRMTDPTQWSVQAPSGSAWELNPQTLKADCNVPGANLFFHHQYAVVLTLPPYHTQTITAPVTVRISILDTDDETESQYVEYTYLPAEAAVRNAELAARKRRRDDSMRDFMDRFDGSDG

Sequence | binding signal [1] | binding signal [2] | binding signal [3] | binding signal [4] | binding signal [5] | binding signal [6] | binding signal [7]
CCGATTAACATCAAAAAAGTACCTGATGTTAATCGGGTCTTGATTCGCTTGACGCTGCTG | 4.63 z-score | 7.84 z-score | 11.4 z-score | 9.37 z-score | 5.47 z-score | 5.8 z-score | –
CCGATTAACATCAGAGAAGCCCCTGATGTTAATCGGGTCTTGATTCGCTTGACGCTGCTG | 4.39 z-score | 5.41 z-score | 4.05 z-score | 3.44 z-score | 5.35 z-score | 4.67 z-score | –
CCGATTAACATCAGGAAATTACCTGATGTTAATCGGGTCTTGATTCGCTTGACGCTGCTG | 1.96 z-score | 4.03 z-score | 5.26 z-score | 4.76 z-score | 5.23 z-score | 3.82 z-score | –
CCGATTAACATCAACAAATTCCCTGATGTTAATCGGGTCTTGATTCGCTTGACGCTGCTG | 3.83 z-score | 5.69 z-score | 6.87 z-score | 5.03 z-score | 4.44 z-score | 4.56 z-score | 4.16 z-score
CCGATTAACATCAGGGGGAGGAATGATGTTAATCGGGTCTTGATTCGCTTGACGCTGCTG | 5.2 z-score | 4.58 z-score | 6.46 z-score | 2.99 z-score | 4.59 z-score | 4.89 z-score | 7.99 z-score
CCGATTAACATCAAAAAAACCCCTGATGTTAATCGGGTCTTGATTCGCTTGACGCTGCTG | 9.17 z-score | 10 z-score | 9.69 z-score | 9.78 z-score | 8.79 z-score | 7.76 z-score | 3.62 z-score
CCGATTAACATCAGGGAGGCCCCTGATGTTAATCGGGTCTTGATTCGCTTGACGCTGCTG | 5.52 z-score | 3.79 z-score | 1.37 z-score | 6.28 z-score | 7.2 z-score | 3.63 z-score | –
CCGATTAACATCAGGGAAGGCCCTGATGTTAATCGGGTCTTGATTCGCTTGACGCTGCTG | 4.52 z-score | 4.31 z-score | 1.93 z-score | 8.94 z-score | 6.45 z-score | 2.96 z-score | –
CCGATTAACATCAGGGAGTCACCTGATGTTAATCGGGTCTTGATTCGCTTGACGCTGCTG | 3.25 z-score | 1.16 z-score | 1.39 z-score | 8.86 z-score | 3.63 z-score | 1.96 z-score | –
CCGATTAACATCAGGATAGTCCCTGATGTTAATCGGGTCTTGATTCGCTTGACGCTGCTG | 5.8 z-score | 5.23 z-score | 4.11 z-score | 2.84 z-score | 6.61 z-score | 4.05 z-score | –
CCGATTAACATCAGGAGAGTCCCTGATGTTAATCGGGTCTTGATTCGCTTGACGCTGCTG | 4.86 z-score | 5.29 z-score | 3.96 z-score | 3.65 z-score | 7.1 z-score | 3.89 z-score | –
CCGATTAACATCAGGGATTTACATGATGTTAATCGGGTCTTGATTCGCTTGACGCTGCTG | 2.19 z-score | 2.3 z-score | 1.4 z-score | 9.71 z-score | 3.34 z-score | 1.92 z-score | –
CCGATTAACATCAAACAGCCCCCTGATGTTAATCGGGTCTTGATTCGCTTGACGCTGCTG | 3.65 z-score | 4.11 z-score | 2.49 z-score | 2.9 z-score | 5.29 z-score | 3.92 z-score | 1.91 z-score
CCGATTAACATCACGGTTATTCCTGATGTTAATCGGGTCTTGATTCGCTTGACGCTGCTG | 1.09 z-score | 1.52 z-score | 2.15 z-score | 3.64 z-score | 2.03 z-score | 3.59 z-score | –
CCGATTAACATCAGAAACTCCCATGATGTTAATCGGGTCTTGATTCGCTTGACGCTGCTG | 3.34 z-score | 3.45 z-score | 2.93 z-score | 3.38 z-score | 3.7 z-score | 2.9 z-score | –
CCGATTAACATCAGGGGCTTCACTGATGTTAATCGGGTCTTGATTCGCTTGACGCTGCTG | 3.16 z-score | 3.35 z-score | 2.69 z-score | 7.68 z-score | 4.89 z-score | 4.01 z-score | –
CCGATTAACATCAGTTTCCCCCATGATGTTAATCGGGTCTTGATTCGCTTGACGCTGCTG | 6.91 z-score | 6.51 z-score | 8.2 z-score | 2.94 z-score | 5.09 z-score | 6.77 z-score | 10.6 z-score
CCGATTAACATCAAGGGAACCCCTGATGTTAATCGGGTCTTGATTCGCTTGACGCTGCTG | 5.4 z-score | 3.13 z-score | 1.95 z-score | 9.38 z-score | 5.18 z-score | 3.12 z-score | –
CCGATTAACATCAAATTCCCCCTTGATGTTAATCGGGTCTTGATTCGCTTGACGCTGCTG | 9.34 z-score | 10.3 z-score | 11 z-score | 8.62 z-score | 8.5 z-score | 8.06 z-score | 8.93 z-score
CCGATTAACATCAGGTAATTTTATGATGTTAATCGGGTCTTGATTCGCTTGACGCTGCTG | 1.38 z-score | 3.29 z-score | 5.66 z-score | 3.58 z-score | 2.95 z-score | 4.06 z-score | –
CCGATTAACATCACGGGATTTCGTGATGTTAATCGGGTCTTGATTCGCTTGACGCTGCTG | 1.77 z-score | 1.88 z-score | 1.43 z-score | 3.68 z-score | 1.91 z-score | 2.12 z-score | –
CCGATTAACATCAGGGGATGTACTGATGTTAATCGGGTCTTGATTCGCTTGACGCTGCTG | 4.43 z-score | 4.79 z-score | 5.58 z-score | 9.92 z-score | 5.33 z-score | 4.4 z-score | 3.02 z-score
CCGATTAACATCAGGGACATCCCTGATGTTAATCGGGTCTTGATTCGCTTGACGCTGCTG | 5.51 z-score | 6.99 z-score | 4.22 z-score | 7.71 z-score | 7.32 z-score | 3.84 z-score | –
CCGATTAACATCAAATAGTCCCCTGATGTTAATCGGGTCTTGATTCGCTTGACGCTGCTG | 7.11 z-score | 7.06 z-score | 6.71 z-score | 5.51 z-score | 6.32 z-score | 5.39 z-score | 4.46 z-score
